Test results reported in PubChem BioAssay (NCI).
The panel holds about 79,000 compounds, 15% with a hit somewhere; the sample as a whole holds those more often. Rule as the data show it: active = growth inhibition above about 70%; inactive = the rest.

Assays:
[1] = NCI Yeast Anticancer Drug Screen. Data for the rad50 strain (AID 155);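 also: 0% = growth of vehicle-only cultures of the same strain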; details: S. cerevisiae rad50 strain growth inhibition; at 50.0 µM; stronger effect = higher value
Procedure, shortened: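 Inhibition values express reduced yeast growth in compound-treated cultures relative to vehicle-treated controls.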

[2] = NCI Yeast Anticancer Drug Screen. Data for the mec2-1 strain (AID 157); details: S. cerevisiae mec2-1 strain, at 50.0 µM, stronger effect = higher value
Procedure, shortened: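 Vehicle-treated cultures served as reference for growth inhibition of compound-exposed mec2-1 yeast.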

[3] = NCI Yeast Anticancer Drug Screen. Data for the sgs1 mgt1 strain (AID 161);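 also: 0% = growth of cultures given vehicle only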; details: S. cerevisiae sgs1 mgt1 strain, at 50.0 µM, stronger effect = higher value
Procedure, shortened: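 Genetically altered yeast, compound exposure, growth inhibition relative to vehicle.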

[4] = NCI Yeast Anticancer Drug Screen. Data for the cln2 rad14 strain (AID 165);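 also: 0% = growth equal to vehicle treated cultures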; details: S. cerevisiae cln2 rad14 strain, at 50.0 µM, stronger effect = higher value
Procedure, shortened: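 Each compound was tested on cln2 rad14 yeast. Inhibition of growth was calculated against vehicle-exposed controls.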

[5] = NCI Yeast Anticancer Drug Screen. Data for the bub3 strain (AID 167); details: S. cerevisiae bub3 mutant strain, at 50.0 µM, stronger effect = higher value
Procedure, shortened: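 Steps: expose the mutant yeast strain to compound; grow alongside vehicle-treated cultures; measure growth; express inhibition against the vehicle cultures.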

[6] = NCI Yeast Anticancer Drug Screen. Data for the mlh1 rad18 strain (AID 175); details: S. cerevisiae mlh1 rad18 strain growth inhibition; at 50.0 µM; stronger effect = higher value
Procedure, shortened: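 Vehicle-treated cultures served as the reference for growth inhibition in a yeast strain carrying DNA damage repair alterations exposed to each compound.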

Measured: growth inhibition

CN(C)CCSc1n[nH]c(=O)[nH]c1=O
inactive: [1] 2.4% | [2] -6.35% | [3] -7.35% | [4] -23.4% | [5] -16.1% | [6] -3.45%

CC(=O)NC(N)=O
inactive: [1] 3.9% | [2] 2.2% | [3] 28.4% | [4] -30.9% | [5] -1.9% | [6] 1.6%

Clc1c(Cl)c2ccccc2c2ccccc12
inactive: [1] 10.1% | [2] -8.4% | [3] 11.3% | [4] 8.85% | [5] 32.5% | [6] 4.85%

CC1=C2CC/C(C)=C/CCC3(C)OC3CC/C(C)=C/C2OC1=O (stereo unspecified)
inactive: [1] -8.7% | [2] -21.9% | [3] 13.3% | [4] 15.6% | [5] 5.25% | [6] -20.1%

COC(=O)C(=O)C(C(=O)C=C(C)C)c1nc2n(c1O)C(=N)N=N2 (stereo unspecified)
inactive: [1] 13.2% | [2] 20.9% | [3] 14.3% | [4] -1.75% | [5] 13.1% | [6] 17.4%

C=CCC(=S)NCCc1c[nH]c2ccccc12
inactive: [1] -12.2% | [2] 2.4% | [3] -5.5% | [4] 2.55% | [5] 11.8% | [6] -18.9%

CSc1ccc(NC(=O)SCc2ccccc2)cc1
inactive: [1] -3.5% | [2] 5.15% | [3] 1% | [4] -2.7% | [5] 15.9% | [6] 8.55%

CC(=O)N1CC(C)CC2OC3(CCC4C5CCC6CC(=O)CCC6(C)C5C(=O)C4C3C)C(C)C21 (stereo unspecified)
inactive: [1] -0.65% | [2] -13.1% | [3] -9.15% | [4] -0.75% | [5] -5.9% | [6] -3.75%

O=c1c(SCc2ccc(Cl)cc2)c(SCc2ccc(Cl)cc2)cnn1-c1ccccc1
inactive: [1] -5.7% | [2] -17.2% | [3] 19.2% | [4] 6.65% | [5] -6.6% | [6] 13.1%

CCC(CC)C(=O)OCCOCCOCCOC(=O)C(CC)CC
inactive: [1] -9.3% | [2] -16.8% | [3] -2.15% | [4] 6.8% | [5] -3.35% | [6] 1%

Nc1nc(SCc2ccccc2Cl)cc(C(=O)O)n1
inactive: [1] 31.6% | [2] 34.7% | [3] 47.2% | [4] 4.15% | [5] 44% | [6] 53%

COc1ccc(C(NC(N)=O)c2cc3c(cc2OC(C)=O)OCO3)c(OC)c1 (stereo unspecified)
inactive: [1] 10.8% | [2] 4.65% | [3] -2.45% | [4] 22.4% | [5] -3.25% | [6] 16.3%

NC(=O)C1CCN(S(=O)(=O)c2ccccc2)CC1
inactive: [1] -0.85% | [2] -9.1% | [3] 8.55% | [4] -37.6% | [5] -1.5% | [6] -18.4%

O=C(Nc1cc(S(=O)(=O)O)cc2cc(S(=O)(=O)O)c(N=Nc3cc(Nc4nc(Cl)nc(Nc5ccc(S(=O)(=O)O)cc5)n4)ccc3S(=O)(=O)O)c(O)c12)c1ccccc1
inactive: [1] 17.9% | [2] -10.1% | [3] 10.8% | [4] 3.5% | [5] 0.05% | [6] 25.2%

C/C(=C\Cc1cc(O)c(C)cc1O)CC/C=C(\C)Cc1cc(C)co1
inactive: [1] -14.9% | [2] -19.7% | [3] -35.5% | [4] 17.9% | [5] -1.3% | [6] -8.75%

NNC(=O)C(=O)N/N=C1\CCC(=O)CC1C(=O)CCC(=O)Nc1ccc(Cl)cc1 (stereo unspecified)
inactive: [1] 10.3% | [2] 1.05% | [3] -16.6% | [4] -9.35% | [5] -0.8% | [6] -17.5%

CC(C)(O)c1cc(Cl)ccc1Sc1ccccc1
inactive: [1] -20.6% | [2] -15.2% | [3] -8.85% | [4] 13.7% | [5] 4.85% | [6] -8.2%

COC1OC2COC(c3ccccc3)OC2C(O)C1N=[N+]=[N-] (stereo unspecified)
inactive: [1] 3.4% | [2] 0.7% | [3] -1.35% | [4] -19.9% | [5] -4.4% | [6] 7.9%

O=C(O)CC(c1ccccc1Cl)C(CC(=O)O)c1ccccc1Cl (stereo unspecified)
inactive: [1] 5.55% | [2] -1.55% | [3] -2.55% | [4] 11.6% | [5] -1.05% | [6] 3.4%

CCCCCCCN1C=CCC(S(=O)(=O)N2CCOCC2)=C1
inactive: [1] -15.7% | [2] -7.75% | [3] -11.4% | [4] 3.85% | [5] -16.8% | [6] -2%

CCCCCCCCC(=O)OCC(=O)N(C)C
inactive: [1] 15.6% | [2] 8.8% | [3] 6.35% | [4] 13.3% | [5] 2.9% | [6] 9.4%

CCCCCCC(=O)/C=C/c1ccccc1OC
inactive: [1] 9.15% | [2] -12.2% | [3] -3.55% | [4] -20.4% | [5] 2.3% | [6] -14.1%

O=C(O)CCNc1cccs1
inactive: [1] -19.6% | [2] -1.75% | [3] -26.5% | [4] -63.8% | [5] -4.85% | [6] -19.9%

CC(=O)CC(=O)Nc1cccc(NC(=O)CC(C)=O)c1
inactive: [1] -16.4% | [2] 8.45% | [3] -10.6% | [4] 3.85% | [5] -5.8% | [6] -20.6%

CC1C(=O)OCC2=CCN3CCC(OC(=O)C(C)C1(C)O)C23 (stereo unspecified)
inactive: [1] 2.25% | [2] -15.8% | [3] -3.45% | [4] 8.05% | [5] 0.9% | [6] -32.5%

c1nc2c([nH]1)CNCC2
inactive: [1] -3.05% | [2] -11.2% | [3] -9.05% | [4] -65.7% | [5] -12.2% | [6] 5%

COc1nc2cc3c(cc2n2cccc12)oc1ccccc13
inactive: [1] 11.9% | [2] 7.5% | [3] -4% | [4] 12.2% | [5] -1.75% | [6] -2.65%

CC1OCOC(CO)C(O)C1O (stereo unspecified)
inactive: [1] -18.5% | [2] 1.55% | [3] 17.5% | [4] -32% | [5] -3% | [6] -5.8%

C=CCN1C(N)=C(C#N)C(C#N)(C#N)C1CCC (stereo unspecified)
inactive: [1] 1.2% | [2] 7.65% | [3] -47.9% | [4] 15.8% | [5] -16.6% | [6] -36.6%

Cc1ccc(-c2nn[nH]n2)cc1[N+](=O)[O-]
inactive: [1] 5.65% | [2] 8.6% | [3] -0.65% | [4] -11% | [5] -21.9% | [6] 16.1%

C[N+](C)(C)Cc1ccc2ccccc2c1CC(O)(c1ccccc1)c1ccccc1
inactive: [1] 16.6% | [2] -0.6% | [3] 19.1% | [4] 4.85% | [5] 1.95% | [6] 9.8%

O=C(Nc1ccc(Br)cc1)Nc1ccc(Br)cc1
inactive: [1] -23.3% | [2] 8.15% | [3] 15.3% | [4] -36.4% | [5] 31.9% | [6] 6.25%

CCN(CC)CCOCC1CCCN2CCCCC12 (stereo unspecified)
inactive: [1] -9.5% | [2] -9.8% | [3] -1.75% | [4] 5.75% | [5] 16.1% | [6] -50.1%

COc1ccccc1N(CN1C(=O)CCC1C(=O)O)C(C)=O (stereo unspecified)
inactive: [1] 9.2% | [2] 10.4% | [3] -4% | [4] 7.25% | [5] -9.1% | [6] -37.9%

N#CC(N)(C(=O)C(=O)NCCCNC(=O)C(=O)C(N)(C#N)c1ccc(Cl)cc1)c1ccc(Cl)cc1 (stereo unspecified)
inactive: [1] -37% | [2] -1.45% | [3] -32.4% | [4] -18.6% | [5] -35.1% | [6] -28.7%

COC(=O)c1cc2ccccc2[nH]1
inactive: [1] 4% | [2] 8% | [3] -7.6% | [4] -15.3% | [5] -11.9% | [6] -13.8%
